From PubChem
Rows were chosen to be rich in hits. Some 1% of all compounds tested hit in one or more screens of this group.
DUSP3 inh = blocks human VHR1 dual specificity phosphatase; P51452; recombinant VHR phosphatase, pNPP absorbance; inhibition, % at 13.3 µM; hit rate 0.52% among 290,000; in the data active means inhibition above about 50%
Target sequence (P51452 whole entry, looked up): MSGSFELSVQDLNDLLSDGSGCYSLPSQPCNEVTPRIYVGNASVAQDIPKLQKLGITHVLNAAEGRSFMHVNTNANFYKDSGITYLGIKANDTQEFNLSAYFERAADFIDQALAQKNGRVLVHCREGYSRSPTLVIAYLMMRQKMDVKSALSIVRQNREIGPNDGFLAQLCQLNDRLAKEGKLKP
Yp Topo-I inh = inhibitors of Yersinia pestis topoisomerase I | activity, % at 10 µM | Y. pestis Topo-I cleavage product accumulation, plate reader | hit rate 0.064% among 360,000; in the data active means activity above about 50%, passing the limit was not always enough
Mtb BioA inh = blocks M. tuberculosis BioA enzyme activity. inhibition, % at 9.99 µM. purified M. tuberculosis BioA enzyme, plate reader. hit rate 0.096% among 360,000; in the data active means inhibition above about 40%
TcdB GH inh = blocks C. difficile toxin B glycohydrolase activity; TcdB glycohydrolase enzymatic assay, plate reader; inhibition, % at 9.99 µM; hit rate 0.24% among 350,000; AID 652162; in the data active means inhibition above about 10%
FadD28 FP inh = inhibitors of Mycobacterium tuberculosis FadD28 bisubstrate binding; FadD28 bisubstrate probe binding, fluorescence polarization; AID 588549; hit rate 0.22% among 360,000; inhibition, % at 12.5 µM; in the data active means inhibition above about 8.5%, passing the limit was not always enough
MazEF act = increases E. coli MazEF RNase cleavage of RNA; P0AE70; FAM/BHQ RNA-DNA oligo cleavage fluorescence, 5 h; activation, % at 20 µM; hit rate 0.32% among 350,000; AID 504720; in the data active means activation above about 50%
Target sequence (P0AE70 whole entry, looked up): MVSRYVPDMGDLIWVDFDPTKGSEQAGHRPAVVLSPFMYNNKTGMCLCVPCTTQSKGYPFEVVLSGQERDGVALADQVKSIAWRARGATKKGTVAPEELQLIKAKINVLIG
Of the large screens only hits and unclear results are named; the others gave an inactive call.

O=C(C[C@H]1C[C@@H]2c3cc(NC(=O)Nc4ccccc4)ccc3O[C@@H]2[C@@H](CO)O1)NC1CCCCC1	none (no result: DUSP3 inh, Yp Topo-I inh, FadD28 FP inh, MazEF act)
CC(=O)Nc1cccc(NC(=O)c2ccc(Br)cc2)c1	TcdB GH inh 10.3
COc1cc(/C=C2/C(=O)NN(c3ccc(F)cc3)C2=O)cc(Cl)c1O	none
COc1ccc2c3c(cccc13)C(=O)N(O)C2=O	none
COc1ccc(OC)c(/C=C/C(=O)N2C(=O)c3cccc(N)c3C2=O)c1	none (no result: Mtb BioA inh)
Cc1cc(SCC(=O)N/N=C/c2ccco2)nc2ccccc12	TcdB GH inh 14.1 (no result: Mtb BioA inh)
COc1ccc(CN2CCC(C(=O)Nc3ccc(Oc4cccnc4)cc3)CC2)cc1	FadD28 FP inh 15.7
CC(CCC(=O)NN)C1CCC2C3CCC4CC(O)CCC4(C)C3CCC12C (stereo not given)	none (no result: DUSP3 inh, Mtb BioA inh)
O=C(Nc1sc2c(c1C(=O)O)CCCCC2)c1ccccc1	none (no result: Mtb BioA inh)
CCCN1C[C@H](C)[C@H](OC)CN(C)C(=O)c2ccc(NC(=O)c3cccc(OC)c3)cc2OC[C@@H]1C	none (no result: DUSP3 inh, Yp Topo-I inh, FadD28 FP inh, MazEF act)
CCN1[C@H](C(=O)NCCCN(C)C)[C@@H](CO)[C@@H]2Cn3c(ccc(C4=CCCC4)c3=O)[C@@H]21	none (no result: DUSP3 inh, Yp Topo-I inh, Mtb BioA inh, FadD28 FP inh, MazEF act)
CC(C)CCNc1nc(-c2ccco2)c2c(c1C#N)CCCC2	DUSP3 inh 59 (no result: TcdB GH inh)
Clc1ccc(/C=N/Nc2nn[nH]n2)cc1	DUSP3 inh 54 (no result: Mtb BioA inh, TcdB GH inh)
Cc1ccc(C(=O)OCC(=O)c2cc(C)n(CC3CCCO3)c2C)cc1 (stereo not given)	TcdB GH inh 16.2 (no result: Mtb BioA inh)
Cc1noc(NS(=O)(=O)c2ccc(N/C=C\C(=O)c3cccc4ccccc34)cc2)c1C	FadD28 FP inh 23.7
CC(C)(C)NC(=S)Nc1ccc(Br)cc1	none (no result: TcdB GH inh)
O=C(CN1C(=O)COc2ccccc21)N1CCCC1	DUSP3 inh 56
Cc1ccc(C)c2c1cc(C)c1nnc(SCC(=O)N3CCCc4ccccc43)n12	DUSP3 inh 60 (no result: TcdB GH inh)
COc1cc(/C=C2\S/C(=N/S(=O)(=O)c3ccc(C)cc3)NC2=O)c([N+](=O)[O-])cc1OC	none (no result: Mtb BioA inh, TcdB GH inh)
O=S(=O)(c1ccc(F)cc1)N1CCCCN2[C@@H](CO)[C@H](c3ccc(-c4ccccc4F)cc3)[C@@H]2C1	none (no result: DUSP3 inh, Yp Topo-I inh, FadD28 FP inh, MazEF act)
O=C(CN1CCOCC1)N[C@H]1CC[C@H](CCn2cc(C3CCCC3)nn2)O[C@@H]1CO	none (no result: DUSP3 inh, Yp Topo-I inh, Mtb BioA inh, FadD28 FP inh, MazEF act)
O=C(c1ccc2c(c1)OCO2)N1CCCCN2[C@H](CO)[C@@H](c3ccc(-c4ccccc4)cc3)[C@@H]2C1	none (no result: DUSP3 inh, Yp Topo-I inh, FadD28 FP inh, MazEF act)
C[C@@H]1CN([C@@H](C)CO)C(=O)c2cc(NS(=O)(=O)c3ccc(Cl)cc3)ccc2O[C@@H](C)CCCCO[C@H]1CN(C)S(=O)(=O)c1cccs1	none (no result: DUSP3 inh, Yp Topo-I inh, FadD28 FP inh, MazEF act)
C[C@H]1CN([C@@H](C)CO)S(=O)(=O)c2ccc(-c3ccc(F)cc3)cc2O[C@@H]1CN(C)C(=O)C1CCCCC1	none (no result: DUSP3 inh, Yp Topo-I inh, FadD28 FP inh, MazEF act)
O=C(NNC(=O)c1ccc2ccccc2c1O)Nc1ccc(F)cc1	none
O=[N+]([O-])c1ccccc1/C=N/N1CCN(Cc2ccccc2)CC1	DUSP3 inh 58
COc1ccccc1OCCCCN1CCCCC1	DUSP3 inh 51.3
O=C(C[C@H]1C[C@H]2c3cc(NC(=O)Nc4ccccc4F)ccc3O[C@H]2[C@H](CO)O1)NCc1ccc2c(c1)OCO2	none (no result: DUSP3 inh, Yp Topo-I inh, FadD28 FP inh, MazEF act)
C[C@@H]1CN([C@@H](C)CO)S(=O)(=O)c2ccc(C#Cc3ccncc3)cc2O[C@H]1CN(C)C(=O)C1CC1	TcdB GH inh 11 (no result: DUSP3 inh, Yp Topo-I inh, FadD28 FP inh, MazEF act)
C/C(=N/NC(=O)c1cc(-c2cccc([N+](=O)[O-])c2)n[nH]1)c1ccc(Cl)cc1	MazEF act 56 (no result: TcdB GH inh)
O=C(COc1ccccc1)N=C1SC2CS(=O)(=O)CC2N1c1ccc(F)cc1 (stereo not given)	DUSP3 inh 54.2
CCC(CC)C(=O)Nc1c(C(=O)N2CCN(c3ccccc3)CC2)oc2ccccc12	none
CN1c2ccc(C#Cc3cccnc3)cc2[C@@H]2[C@@H](CCN2C(=O)c2cccc(F)c2)[C@H]1CO	none (no result: DUSP3 inh, Yp Topo-I inh, TcdB GH inh, FadD28 FP inh, MazEF act)
FC(F)(F)c1cc(CCN2CCNC[C@H]2Cc2cccc3ccccc23)cc(C(F)(F)F)c1	TcdB GH inh 11 (no result: DUSP3 inh)
CC(C)NC(=O)N1CC[C@@H]2[C@H]1c1cc(-c3ccccc3)ccc1N(C)[C@H]2CO	TcdB GH inh 15 (no result: DUSP3 inh, Yp Topo-I inh, FadD28 FP inh, MazEF act)
Cc1ccc(C(=O)NC(C)c2ccc(-n3ccnc3)cc2)cc1 (stereo not given)	none
